Source: PubChem BioAssay
Active and inactive are the calls of the source. No rule for the calls is given here.

Molecular target: Pantothenate synthetase (Mycobacterium tuberculosis (strain ATCC 25618 / H37Rv)) (UniProt P9WIL5)
Test: Recombinant Mtb pantothenate synthetase (PanC) inhibitors, coupled enzyme, confirmatory (AID 375);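 also: 0% = full reaction with vehicle and 100% = no enzyme background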
Details: coupled enzyme assay; at 10 µM, active compounds read high

Sequence of Pantothenate synthetase (Mycobacterium tuberculosis (strain ATCC 25618 / H37Rv)) (P9WIL5 whole entry, looked up): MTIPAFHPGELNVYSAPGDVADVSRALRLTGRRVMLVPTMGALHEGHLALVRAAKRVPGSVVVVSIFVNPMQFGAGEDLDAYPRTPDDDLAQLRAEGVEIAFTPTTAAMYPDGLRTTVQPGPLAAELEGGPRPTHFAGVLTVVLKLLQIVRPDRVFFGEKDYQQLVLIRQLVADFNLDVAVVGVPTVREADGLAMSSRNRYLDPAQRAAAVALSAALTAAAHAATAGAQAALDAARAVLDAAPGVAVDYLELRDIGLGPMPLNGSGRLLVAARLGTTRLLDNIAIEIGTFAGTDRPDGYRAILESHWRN

SMILES | inhibition
CC1Cc2ccccc2N1C(=O)c1cccnc1 (configuration not stated) | 0% (inactive)
CN(Cc1ccc(-n2cccn2)cc1)C(=O)c1cnn2c1NC(c1ccco1)CC2C(F)(F)F (configuration not stated) | 0% (inactive)
Cc1cc(Cl)cc2c1NC(=O)[C@]21[C@@H]2C(=O)N(Cc3ccccc3)C(=O)[C@@H]2[C@@H]2CCCN21 | 6% (inactive)
Cc1ccc(Nc2cc(C)nc3nnnn23)cc1 | 6% (inactive)
O=C(CSc1nnc(-c2ccccc2)o1)N1CCc2ccccc2C1 | 0% (inactive)
COc1cc2c(c(OC)c1)C(c1ccncc1)CC(=O)N2 (configuration not stated) | 0% (inactive)
CCn1c(SCC(=O)N2c3ccccc3CCc3ccccc32)nc2c1c(=O)n(C)c(=O)n2C | 1% (inactive)
C=CCOC(=O)COc1ccc2c(C)c(C)c(=O)oc2c1C | 0% (inactive)
Cc1cccc(-c2nc(CN3CCCC(C(=O)NC4CCCC4)C3)c(C)o2)c1 (configuration not stated) | 0% (inactive)
COc1ccccc1NC(=O)N1CCN(c2cccc(C(F)(F)F)c2)CC1 | 4% (inactive)
CCOc1ccc(S(=O)(=O)Nc2cccc(Cl)c2)cc1 | 1% (inactive)
C/C(=C\c1cc(C(=O)O)c(C)o1)CO | 0% (inactive)
Cc1ccc(-n2c(C)cc3c2CCCC3=O)cc1 | 0% (inactive)
Nc1nc(CSc2nc3ccccc3[nH]2)nc(N2CCOCC2)n1 | 4% (inactive)
COc1ccc(C2=NOC(C(=O)NC3CCCCC3)C2)cc1OC (configuration not stated) | 2% (inactive)
Cc1cc(/N=C/N(C)C)on1 | 0% (inactive)
CCOC(=O)c1cc2sccc2n1CC(=O)Nc1ccc2c(c1)OCCO2 | 0% (inactive)
